Sm TGR inh = inhibitors of Schistosoma mansoni thioredoxin glutathione reductase. purified TGR, DTNB reduction, TNB absorbance 405 nm. 360,000 tested, 3% active. Potency, µM (highest dose often 114 µM), usual class: inhibitors; also: nearly all actives have a fitted effect of over 60% in size
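TGR 20 nM + NADPH 100 uM (dispensed conc.), cpd preinc 15 min RT; start with NADPH (500 uM addition) then DTNB (15 mM addition). Kinetic TNB absorbance, 405 nm filter. Four-parameter Hill fit across titration.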
LmPK inhibitor = LmPK (Leishmania mexicana) enzyme inhibition; Q27686; purified LmPK, Kinase-Glo ATP luminescence, 1 h; Potency, µM (series often up to 57.5 µM), hits mostly inhibitors; 290,000 tested, 0.37% active
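0.1 nM LmPK, 0.5 mM PEP, 0.1 mM ADP; 50 mM imidazole pH 7.2, 7 mM MgCl2, 50 mM KCl; 1 h RT. Kinase-Glo luminescence readout, normalized to no-enzyme (full inhibition) and uninhibited wells.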
Shiga toxin inh = inhibitors of Shiga toxin in Vero cells; Vero cells, Shiga toxin protein synthesis inhibition reporter; inhibition, % at 38.7 µM; 290,000 tested, 9.2% active; in the data active = inhibition mostly above about 28%, no sharp cut-off; inactive = mostly below about 43%
Tb PYK inh = T. brucei pyruvate kinase inhibition; AID 624173; TbPYK enzyme, Kinase-Glo Plus ATP luminescence, 45 min; 410,000 tested, 0.12% active; Potency, µM (doses to about 76.8 µM), usual class: inhibitors; Q57TT1; also: nearly all actives have a fitted effect of over 50% in size
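Activity of T. brucei pyruvate kinase was followed by Kinase-Glo Plus luminescence after the enzyme reacted 45 min at room temperature with 130 uM ADP (final) and substrate. Test compounds were added before ADP at multiple concentrations.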
CHX counter = counter-screen for Shiga toxin inhibitors: cycloheximide protein synthesis inhibition; cell reporter, cycloheximide protein synthesis inhibition counterscreen; 300,000 tested, 12% active; max response, %; in the data active = max response mostly above about 13%, no sharp cut-off; inactive = mostly below about 14%; also: read at 38.3 µM for the half of the compounds with a filed dose
Giardia FBPA inh-1 = inhibitors of Giardia lamblia fructose-1,6-bisphosphate aldolase | A8B2U2 | purified Giardia FBPA | Potency, µM (series often up to 59.6 µM), actives largely listed as inhibitors | 290,000 tested, 0.71% active; also: nearly all actives have a fitted effect of over 55% in size
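Giardia FBPA (40 nM reagent) was preincubated 10 min at RT with compound (up to 57.5 uM final), then substrate plus GAPDH/TPI/NAD/arsenate coupling system with diaphorase/resazurin was added; resorufin fluorescence (525/598 nm) was read after 20 min.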
Giardia growth = inhibitors of Giardia lamblia growth. shares compounds with Giardia FBPA inh-1. Giardia lamblia trophozoite growth inhibition. Potency, µM (titrated, usually from 57.5 µM), most hits filed as inhibitors. 1,500 tested, 5% active. AID 2785;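 also: trophozoites exposed to compound for 48 h at 37 °C; nearly all actives have a fitted effect of over 70% in size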
Mammal cell tox = counter-screen for Giardia aldolase inhibitors: mammalian cell toxicity | shares compounds with Giardia FBPA inh-1 | Potency, µM (doses to about 57.5 µM), hits mostly inhibitors | mammalian cell viability counter-screen, qHTS | 1,500 tested, 4% active | AID 2786;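 also: Chinese hamster ovary cells used as mammalian cytotoxicity surrogate; viability measured as cellular ATP by luminescence; compound exposure lasted 48 h before reading; nearly all actives have a fitted effect of over 60% in size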
Giardia FBPA inh-2 = confirmation of Giardia fructose-bisphosphate aldolase inhibitors | Potency, µM (titrated, usually from 57.5 µM), most hits filed as inhibitors | 1,500 tested, 5% active | shares compounds with Giardia FBPA inh-1 | purified Giardia aldolase enzyme activity, qHTS; also: nearly all actives have a fitted effect of over 45% in size
Rabbit aldolase = rabbit FBP aldolase inhibition by Giardia aldolase hits. shares compounds with Giardia FBPA inh-1. Rabbit muscle FBPA enzyme inhibition, selectivity counter-screen. Potency, µM (highest dose often 57.5 µM), actives largely listed as inhibitors. 1,500 tested, 4% active. AID 2794; also: nearly all actives have a fitted effect of over 60% in size
Target sequence (P00883 whole entry, looked up): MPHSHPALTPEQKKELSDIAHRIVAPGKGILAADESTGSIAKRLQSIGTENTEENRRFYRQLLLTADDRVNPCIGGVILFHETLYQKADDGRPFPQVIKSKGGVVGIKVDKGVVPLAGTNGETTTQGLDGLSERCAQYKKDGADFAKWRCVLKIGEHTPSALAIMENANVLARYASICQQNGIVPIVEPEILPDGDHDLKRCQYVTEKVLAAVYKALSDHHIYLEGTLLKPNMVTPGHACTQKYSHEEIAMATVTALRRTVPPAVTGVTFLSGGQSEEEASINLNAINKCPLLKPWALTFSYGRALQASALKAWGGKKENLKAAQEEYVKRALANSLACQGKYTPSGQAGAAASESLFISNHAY
GAPDH coupling = counter-screen for Giardia aldolase inhibitors: GAPDH coupling enzyme; Potency, µM (top dose mostly 57.5 µM), actives largely listed as inhibitors; shares compounds with Giardia FBPA inh-1; 1,500 tested, 6% active; GAPDH coupling enzyme counterscreen, biochemical, qHTS; also: nearly all actives have a fitted effect of over 55% in size
Large screens that a line does not name were inactive (follow-up assays come after a bar, where shown); [ ] = dose if it differs, or a comment. The full list was thinned out, with hits kept by preference. Unless noted, calls follow the shape of the dose curve; as a rule, active = well fitted curve in the direction sought with a large enough effect; inconclusive = small, poorly fitted or top-dose-only effect, or another doubt; inactive = no such curve, though single readings can be large; an effect the other way counts as inactive or inconclusive.

Cc1ccc(Cn2c(C3CCCN3c3nc(C)cs3)nc3cc(C(F)(F)F)ccc32)cc1 (stereo not drawn)	Giardia FBPA inh-1 28.2µM | Giardia growth inactive | Mammal cell tox inactive | Giardia FBPA inh-2 inactive | Rabbit aldolase inactive | GAPDH coupling inactive
CN(C)S(=O)(=O)Oc1ccsc1C(=O)Nc1ccccc1Cl	none
CC(C)(C)c1cc(Cl)ccc1OCCn1ccnc1	Giardia FBPA inh-1 17.8µM | Giardia growth inactive | Mammal cell tox inactive | Giardia FBPA inh-2 inactive | Rabbit aldolase inactive | GAPDH coupling inactive
COC(=O)c1ccc(NC(=O)CSc2nncn2C)cc1	none
COC(=O)c1ccc(-n2c(C)cc(-c3csc(NC(=O)c4ccc(S(=O)(=O)N(C)C)cc4)n3)c2C)cc1	none
O=C(/C=C/c1cccs1)Nc1ccc(S(=O)(=O)Nc2ncccn2)cc1	none
CN(C)C(=O)c1ccc2c(c1)N(CC(=O)NCc1ccc(F)cc1)C(=O)C1CCCCN21 (stereo not drawn)	none (no result: LmPK inhibitor, Shiga toxin inh, CHX counter, Giardia FBPA inh-1)
CC(C)n1c(=O)[nH][nH]c1=S	Tb PYK inh 3.55µM, Giardia FBPA inh-1 17.7µM | Giardia growth inactive[10.4 µM] | Mammal cell tox inactive | Giardia FBPA inh-2 inactive | Rabbit aldolase 31.6µM | GAPDH coupling inactive
O=C(COc1ccc(Cl)cc1)N1CCN(Cc2ccc([N+](=O)[O-])cc2)CC1	Giardia FBPA inh-1 22µM | Giardia growth inactive[10.4 µM] | Mammal cell tox inactive | Giardia FBPA inh-2 inactive | Rabbit aldolase inactive | GAPDH coupling inactive
COc1ccc(Br)cc1CN1CCN(Cc2c[nH]c3ccccc23)CC1	Giardia FBPA inh-1 14µM | Giardia growth 16µM | Mammal cell tox inactive | Giardia FBPA inh-2 inactive | Rabbit aldolase inactive | GAPDH coupling inactive
Clc1cccc(OCCn2ccnc2)c1	Giardia FBPA inh-1 35.5µM | Giardia growth inconclusive | Mammal cell tox inactive | Giardia FBPA inh-2 inactive | Rabbit aldolase inactive | GAPDH coupling inactive
COC(=O)c1ccccc1NC(=O)Cn1nc(C)c2nn(-c3ccc(Cl)cc3)c(C)c2c1=O	none (no result: LmPK inhibitor, Shiga toxin inh, CHX counter, Giardia FBPA inh-1)
COc1ccccc1CNC(=O)[C@H](C)NC(=O)C1CCN(C(=O)[C@@H](N)CC(C)C)CC1	Giardia FBPA inh-1 inconclusive
CCOC(=O)c1ccccc1NC(=O)Cn1c(=O)n(CCC(=O)N2CCc3ccccc3C2)c(=O)c2ccccc21	none (no result: LmPK inhibitor, Shiga toxin inh, CHX counter, Giardia FBPA inh-1)
COC(=O)CCCC1=CC2=C(c3ccccc3)C(=O)C(C)(OC(=O)C3CCCC3)C(=O)C2=CN1Cc1ccccc1 (stereo not drawn)	none (no result: Sm TGR inh, Shiga toxin inh, Tb PYK inh, CHX counter)
COc1ccc(C(=O)O)nc1C	Giardia FBPA inh-1 3.97µM | Giardia growth inactive | Mammal cell tox inactive | Giardia FBPA inh-2 inactive | Rabbit aldolase inactive | GAPDH coupling inactive
N#Cc1ccc(COc2ccc(CCO)cc2-n2nc3ccccc3n2)cc1	none
COc1ccc(Br)cc1CN1CCN(C(=O)c2ccc(F)cc2)CC1	Giardia FBPA inh-1 16µM | Giardia growth inactive | Mammal cell tox inactive | Giardia FBPA inh-2 inactive | Rabbit aldolase inactive | GAPDH coupling inactive
CCOc1ccc(Cn2c(CNS(=O)(=O)c3ccc(C(C)(C)C)cc3)nc3cccnc32)cc1	none (no result: LmPK inhibitor, Shiga toxin inh, CHX counter, Giardia FBPA inh-1)
N#Cc1ccccc1OCC(=O)NCCNC(=O)COc1ccccc1C#N	none (no result: LmPK inhibitor, Shiga toxin inh, CHX counter, Giardia FBPA inh-1)
COc1ccc2cc3cc(C(=O)NCCN4CCc5ccccc5C4)oc3nc2c1	Shiga toxin inh 36, Giardia FBPA inh-1 18µM | Giardia growth inactive | Mammal cell tox inactive | Giardia FBPA inh-2 inactive | Rabbit aldolase inactive | GAPDH coupling inactive
Cc1ccc(N(C)C(=O)Cn2cnc3onc(-c4ccc(F)cc4)c3c2=O)cc1C	none (no result: LmPK inhibitor, Shiga toxin inh, CHX counter, Giardia FBPA inh-1)
COc1cccc(CNC(=O)c2ccc(CS(=O)Cc3ccc(Cl)cc3)o2)c1 (stereo not drawn)	none (no result: LmPK inhibitor, Shiga toxin inh, CHX counter, Giardia FBPA inh-1)
C1CCCCCC(=NNc2nn[nH]n2)CCCCC1	Giardia FBPA inh-1 15.8µM | Giardia growth inactive | Mammal cell tox inactive | Giardia FBPA inh-2 inactive | Rabbit aldolase inactive | GAPDH coupling inactive

High-throughput results deposited in PubChem BioAssay by National Center for Advancing Translational Sciences (NCATS).
